{"source": "PubChem BioAssay", "note": "Values joined by “and” are separate entries in the source; they are usually repeats but may differ in a detail not shown here. Equal entries are not always repeated. Unmarked numbers belong to inactive results.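 How the source made its calls: active means compounds killing one labelled cell type while sparing the other, by normalised counts and ratio limits, not self-fluorescent; inactive means the rest.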"}
{"assay": "EMT-state selective cytotoxicity in co-culture – imaging, PC-3E GFP, TEM4-18 mCherry, primary screen (AID 1345086);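 further: normalised mesenchymal count divided by normalised epithelial count so high means epithelial killing; cells exposed to compound for 72 h before imaging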", "conditions": "PC-3E GFP / TEM4-18 mCherry co-culture, imaging cell counts; at 1 µM; actives lie on both sides; counts scaled to control wells, 1 = unselective"}
{"molecule": "COc1ccc([C@@H]2CC(=O)c3c(O)cc(O[C@@H]4O[C@H](CO[C@H]5O[C@@H](C)[C@H](O)[C@@H](O)[C@H]5O)[C@@H](O)[C@H](O)[C@H]4O)cc3O2)cc1O", "red/green cell ratio (normalised)": 0.82}
{"molecule": "CN[C@@H]1[C@@H](O)[C@@H](O[C@@H]2[C@@H](O)[C@H](O[C@H]3O[C@H]([C@@H](C)NC)CC[C@H]3N)[C@@H](N)C[C@H]2N)OC[C@]1(C)O", "red/green cell ratio (normalised)": 0.92}
{"molecule": "CC(=O)[C@@]1(O)CCC2C3C=C(Cl)C4=CC(=O)[C@@H]5CC5[C@]4(C)C3CC[C@@]21C", "note": "(stereo partly specified)", "red/green cell ratio (normalised)": 0.82}
{"molecule": "CC(C)(C)NC[C@@H](O)COc1nsnc1N1CCOCC1", "red/green cell ratio (normalised)": 1.2}
{"molecule": "CC(C)CC(NC(=O)CCN)C(=O)O", "note": "(stereo unspecified)", "red/green cell ratio (normalised)": 1.07}
{"molecule": "CC[C@H](C)C(=O)O[C@H]1CCC=C2C=C[C@H](C)C(CCC3C[C@@H](O)CC(=O)O3)[C@H]21", "note": "(stereo partly specified)", "red/green cell ratio (normalised)": 0.93}
{"molecule": "NC[C@H]1O[C@H](O[C@H]2C(O[C@@H]3O[C@H](CO)[C@@H](O)[C@H]3O)[C@@H](O)[C@H](N)C[C@@H]2N)[C@H](N)[C@@H](O)[C@@H]1O", "note": "(stereo partly specified)", "red/green cell ratio (normalised)": 0.87}
{"molecule": "CC1=C2C(=CO[C@H](C)[C@H]2C)C(=O)C(C(=O)O)=C1O", "red/green cell ratio (normalised)": "1.08 and 1.06 and 0.92"}
{"molecule": "CC(=O)Oc1ccc2c(c1)CCC1C2CC[C@@]2(C)C1CC[C@@H]2OC(C)=O", "note": "(stereo partly specified)", "red/green cell ratio (normalised)": 0.86}
{"molecule": "C1CCN2C[C@H]3C[C@H](CN4CCCC[C@@H]34)[C@H]2C1", "red/green cell ratio (normalised)": 1.01}
{"molecule": "CC(CCC(=O)O)[C@H]1CCC2C3CC[C@@H]4C[C@H](O)CC[C@]4(C)C3CC[C@@]21C", "note": "(stereo partly specified)", "red/green cell ratio (normalised)": 0.99}
{"molecule": "C[C@@H]1CC[C@@]2(OC1)OC1CC3C4CC=C5C[C@@H](O)CC[C@]5(C)C4CC[C@]3(C)C1[C@@H]2C", "note": "(stereo partly specified)", "red/green cell ratio (normalised)": 1.13}
{"molecule": "CC1CCC2(OC1)OC1CC3C4CC[C@H]5C[C@@H](O)CC[C@]5(C)C4CC(=O)[C@]3(C)C1C2C", "note": "(stereo partly specified)", "red/green cell ratio (normalised)": 1.26}
{"molecule": "CC(=O)Oc1ccc2c(c1)CCC1C2CC[C@]2(C)C(=O)CCC12", "note": "(stereo partly specified)", "red/green cell ratio (normalised)": 0.81}
{"molecule": "CCCC(=O)Nc1ncnc2c1ncn2C1O[C@@H]2COP(=O)(O)O[C@H]2[C@H]1OC(=O)CCC", "note": "(stereo partly specified)", "red/green cell ratio (normalised)": 0.94}
{"molecule": "CC(=O)O[C@@H]1CC2C(C)(C)C(=O)C=C[C@]2(C)C2CC[C@@]3(C)[C@H](c4ccoc4)OC(=O)[C@H]4O[C@]43[C@@]21C", "note": "(stereo partly specified)", "red/green cell ratio (normalised)": 1.12}
{"molecule": "CC(=O)N[C@@H]1[C@@H](C(O)[C@H](O)CO)O[C@](O)(C(=O)O)C[C@@H]1O", "note": "(stereo partly specified)", "red/green cell ratio (normalised)": 0.94}
{"molecule": "CCCCC(=O)O[C@]1(C(=O)CO)[C@@H](C)CC2C3CCC4=CC(=O)C=C[C@]4(C)[C@@]3(F)C(O)C[C@@]21C", "note": "(stereo partly specified)", "red/green cell ratio (normalised)": 1.42}
{"molecule": "CC(C)Oc1ccc2c(=O)cc(-c3ccccc3)oc2c1", "red/green cell ratio (normalised)": 0.86}
{"molecule": "NC[C@@H]1O[C@H](O[C@@H]2[C@@H](CO)OC(O[C@@H]3[C@@H](O)[C@H](N)C[C@H](N)[C@H]3O[C@H]3O[C@H](CO)[C@@H](O)[C@H](O)[C@H]3N)[C@@H]2O)[C@H](N)[C@@H](O)[C@@H]1O", "note": "(stereo partly specified)", "red/green cell ratio (normalised)": 1.21}
{"molecule": "COc1ccc(-c2cc(=O)c3c(O)cc(O[C@@H]4O[C@H](CO[C@H]5O[C@H](C)[C@@H](O)[C@H](O)[C@@H]5O)[C@@H](O)[C@H](O)[C@H]4O)cc3o2)cc1O", "red/green cell ratio (normalised)": 0.86}
{"molecule": "C[N+]1(C)C2CC(OC(=O)[C@@H](CO)c3ccccc3)CC1C1OC12", "note": "(stereo partly specified)", "red/green cell ratio (normalised)": 1.4}
{"molecule": "CC(=O)N1CCCC1C(=O)O", "note": "(stereo unspecified)", "red/green cell ratio (normalised)": 0.79}
{"molecule": "COC1=CC(C)[C@@H]2C[C@H]3OC(=O)C[C@H]4C(C)=C(OC)C(=O)C([C@@]34C)[C@@]2(C)C1=O", "note": "(stereo partly specified)", "red/green cell ratio (normalised)": 0.78}
{"molecule": "NC(Cc1ccc(F)cc1)C(=O)O", "note": "(stereo unspecified)", "red/green cell ratio (normalised)": 0.96}
{"molecule": "COC(=O)C(N)CS", "note": "(stereo unspecified)", "red/green cell ratio (normalised)": 0.97}
